Bioassay records deposited in PubChem by National Center for Advancing Translational Sciences (NCATS).
Compounds with a hit are over-represented: about 13% of the library has one in this group of screens.
CHX counter – Cycloheximide Counterscreen for Small Molecule Inhibitors of Shiga Toxin | 12% of 300,000 active | AID 2314, 2010 | cell reporter, cycloheximide protein synthesis inhibition counterscreen | max response, %; in the data active = max response mostly above about 13%, no sharp cut-off; inactive = mostly below about 14%; also: read at 38.3 µM for the half of the compounds with a filed dose; 0% is about no effect
LASV entry inh – qHTS for Inhibitors of binding or entry into cells for Lassa Virus | Lassa virus pseudotype entry inhibition, cell reporter | Potency, µM (highest dose often 37.9 µM), for inactives: top-dose activity change, negative = inhibition, actives largely listed as inhibitors | 1.2% of 300,000 active | AID 540256, 2011; calls by dose curve; tested in HEK293 cells; also: potency is read from the fitted curve at half-maximal effect; % is scaled to controls: 0 for no effect and ±100 for the full control effect; nearly all actives have a fitted effect of over 50% in size
MARV entry inh – qHTS for inhibitors of binding or entry into cells for Marburg Virus | Marburg virus pseudotyped entry inhibition, cell reporter | Potency, µM (highest dose often 37.8 µM), for inactives: at the top dose activity change, negative = inhibition, hits mostly inhibitors | 1.8% of 300,000 active; calls by dose curve; tested in HEK293 cells; also: potency is read from the fitted curve at half-maximal effect; % is scaled to controls: 0 for no effect and ±100 for the full control effect
HCV inhibitor – qHTS Assay for Inhibitors of Hepatitis C Virus (HCV); Potency, µM (titrated, usually from 41.8 µM), inactives show at the highest dose activity change, negative = inhibition, usual class: inhibitors; AID 651820, 2012; Huh7.5.1 HCVcc-Cre infection, luciferase reporter, 44 h; 3.4% of 340,000 active; active = well fitted inhibition curve with a large enough effect; inconclusive = small, poorly fitted or top-dose-only effect, or another doubt; inactive = no such curve, though single readings can be large or run the other way; also: potency is read from the fitted curve at half-maximal effect; % is scaled to controls: 0 for no effect and ±100 for the full control effect
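Luciferase read-out (15 sec integration) after a 15 min room-temperature substrate step quantifies HCVcc-Cre infection. Cells, 1,000 per well, had compound added 4 h post-plating, then virus at ~0.5 moi, and were cultured 44 h.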
FMDV inh – High Throughput Screening for Foot and Mouth Disease Virus Antivirals. AID 1159524, 2015. Potency, µM (series often up to 57.9 µM), inactives show top-dose activity change, negative = inhibition, usual class: inhibitors. FMDV antiviral cell-based qHTS. 1.2% of 410,000 active; calls by dose curve; tested in HEK293T cells; also: read-out not given here; potency is read from the fitted curve at half-maximal effect; % is scaled to controls: 0 for no effect and ±100 for the full control effect; nearly all actives have a fitted effect of over 45% in size
Shiga inhibitor – A qHTS for Small Molecule Inhibitors of Shiga Toxin | Vero cells, Shiga toxin protein synthesis inhibition reporter | inhibition, % at 38.7 µM | 9.2% of 290,000 active; in the data active = inhibition mostly above about 28%, no sharp cut-off; inactive = mostly below about 43%; also: 0% is about no effect
* marks the source's active call; other numbers are inactive results; ? = inconclusive; / = no result given; [ ] = another dose, or the depositor's remark.

SMILES | CHX counter | LASV entry inh | MARV entry inh | HCV inhibitor | FMDV inh | Shiga inhibitor
Cc1ccc(-n2ncc3c(=O)n(CC(=O)OCc4ccccc4)cnc32)cc1 | 31* | -6% | -4% | 9% | 25% | 57
Cc1ccc(-c2ccc(SCC(=O)c3ccccc3)nn2)cc1 | 30* | 3% | 0% | -25% | 4% | 66
Cc1nc2ccccc2c(=O)n1/N=C/c1cccs1 | 25* | 6%[46.1 µM] | 1%[46.1 µM] | -12% | 36% | 50
COc1cc(NC(=O)CN2CCN(c3ccccn3)CC2)cc(OC)c1OC | 1 | ? | -7%[46.1 µM] | -8% | -5% | 1
COc1ccccc1CC(=O)Nc1ccc(-c2noc(COc3ccc(Cl)c(C)c3)n2)cc1 | -3 | ? | -25% | -14% | -23% | -4
O=C(CC(C(=O)O)C1CCCO1)NCc1ccccc1 (centres undefined) | -7 | -1% | 16% | 5% | -9% | -13
COC(=O)/C=C1\OCc2cccc(C)c21 | / | / | / | / | 0% | /
O=C(Cc1ccc(O)cc1)NC1CCCCCC1 | 42* | -26%[46.1 µM] | ? | 23% | 49% | 69*
N#CCc1ccc(C(=O)c2ccccc2F)s1 | 17* | 10% | 4%[46.1 µM] | ? | -2% | 64
COc1ccc(-c2c(C)nn3c(C(F)(F)F)cc(-c4ccccc4)nc23)cc1 | / | 2%[46.1 µM] | 1%[46.1 µM] | / | 0% | /
CN(C)S(=O)(=O)N1CCN(CC(O)COc2ccc3cc(Br)ccc3c2)CC1 (centres undefined) | -3 | 0% | ? | 32µM* | -29% | -15
N#Cc1c(C(F)(F)F)cc(C2CC2)nc1N1CCCC1 | 17 | 2% | 11% | 18% | -20% | -12
Cc1cc(C)c2c(N=NN3CCCCC3)[nH]nc2n1 | 38* | -12% | ? | ? | 24% | 41*
COc1cc(/C=C/C(=O)N2CCC=CC2=O)cc(OC)c1OC | / | / | / | 32µM* | ? | /
COc1ccc(-c2cc(=NC(CC(C)C)C(=O)O)c3cc(C)ccc3o2)cc1 (centres undefined) | 30* | ? | -1% | -13% | 102% | 100*
Cc1ccc(-c2nc(=S)c3c(n2Cc2ccco2)CC(C)(C)OC3)cc1 | 7 | -18% | 13µM* | -1% | ? | 18
Cc1ccc(S(=O)(=O)N2CCN(C(C)C)CC2)cc1 | -5 | ? | ? | -3% | -2% | -15
C[C@H](N)C(=O)OCc1ccc([N+](=O)[O-])cc1 | -1 | / | / | 14% | 7% | 6
CCOC(=O)c1[nH]c2ccccc2c1NC(=O)CC | -5 | / | / | 0% | 12% | -9
Cc1cc(N2C(=O)C(O)=C(C(=O)c3cc4ccccc4o3)C2c2cccs2)no1 (centres undefined) | 19* | 8% | -10%[46.1 µM] | -16% | -4% | 40
CC(=O)Nc1cc(C(C)(C)C)c(O)c(C(C)(C)C)c1 | -2 | -8% | 1% | -27% | -12% | -19
Cc1ccccc1N(CC(=O)NCc1ccco1)C(=O)CNS(=O)(=O)c1ccc(F)cc1 | -2 | / | -21%[46.1 µM] | -4% | 25% | 1
COc1cc(CNc2nc3c(C)cc(C)cc3s2)ccc1O | 25* | ? | ? | ? | -19% | 48*
Cc1cc2nc(CO)[nH]c2cc1C | 0 | / | / | 1% | 28% | 21
CC1(C(=O)NCCc2ccccc2)Cc2c(-c3cccc(C(N)=O)c3)ccnc2O1 (centres undefined) | / | / | / | / | -10% | /
SMILES | CHX counter | LASV entry inh | MARV entry inh | HCV inhibitor | FMDV inh | Shiga inhibitor
COc1ccc(-c2nn(-c3ccccc3)cc2C(=O)Nc2cccc(S(=O)(=O)NC3=NCCC3)c2)cc1 | / | / | / | 11µM* | 29% | /
NC(=O)c1ccc(CN2CCc3ccccc3C2)cc1 | -3 | 20%[46.1 µM] | 3%[46.1 µM] | 3% | 7% | -10
CCOc1nc(NC(=O)NS(=O)(=O)Oc2ccc(Cl)cc2)nc(-c2ccccc2)n1 | / | 16%[46.1 µM] | 20%[46.1 µM] | / | 15% | /
O=C(Nc1ccon1)c1csc2ccccc12 | 9.7* | 19% | 1% | -5% | 6% | 31
COc1ccc(/C=C/c2nnc(NC(=O)COc3ccc(C)cc3)s2)cc1 | 14* | -3% | -15% | 1% | -6% | -9
CC(C)(C)NC(=O)CSc1nc2ccccc2c(=O)[nH]1 | 32* | 11% | ? | 13% | 41% | 18
CCN(CC)CCn1c(-c2ccccc2)csc1=Nc1ccccc1 | / | ? | / | / | -26% | /
Cc1ccc(Nc2cc(C)nc(NCc3ccccc3)n2)cc1 | -1 | 26µM* | 8.2µM* | 10µM* | -28% | -5
Cc1ccc(S(=O)(=O)c2cn(C)c3cc(N4CCCC4)c(F)cc3c2=O)c(C)c1 | / | -10%[46.1 µM] | / | / | -17% | /
Cc1ccccc1-c1nnc(-c2ccccc2)o1 | 35* | ? | ? | -9% | 16% | 95*
Cc1ccc(C)c(OCC(=O)N/N=C/c2c(C)nn(-c3ccccc3)c2Cl)c1 | -3 | / | 6% | / | / | -29
Cn1ccc(NC(=O)Nc2cccc([N+](=O)[O-])c2)n1 | 23* | 7% | 17%[46.1 µM] | -4% | 28% | 39*
COCCCn1c(SCC(=O)NC2CCCC2)nnc1-c1ccncc1 | -4 | / | 5%[46.1 µM] | -7% | -2% | -3
COC(C/C=C/C(=O)[C@H](C)OCc1ccccc1)OC | / | / | / | 1%[8.37 µM] | 35µM* | /
Cc1cccc(OCC(=O)Nc2cc(C)ccc2O)c1 | 21* | -5% | 18% | ? | -2% | 30*
C/C(=N\Nc1nc(C)cc(C)n1)c1ccc(C)o1 | 21* | 1% | -19% | 7% | 14% | 29
Cc1ccc(S(=O)(=O)N(C)CCCC(=O)Nc2ccncc2)cc1 | -1 | / | / | 5.6µM* | ? | -9
Cc1ccc2c(C)c(C(=O)N(Cc3ccc(N(C)C)cc3)C3CCS(=O)(=O)C3)oc2c1 (centres undefined) | 1 | / | / | -21% | -27% | 5
O=c1[nH]n(CC2COC3(CCCCC3)O2)c(=O)c2ccccc12 (centres undefined) | 33* | 11% | 13% | 11% | / | 43*
O=C(Oc1ccccc1)c1ccccc1 | / | -38%[46.1 µM] | 8%[46.1 µM] | 24% | -13% | /
O=C(N/N=C/C=N/NC(=O)c1ccco1)c1ccco1 | 12 | 21%[46.1 µM] | 2%[46.1 µM] | 2% | -11% | -10
Cc1nc(-c2ccccc2)nc2n[nH]c(N)c12 | / | 12% | ? | 17% | 35% | /
c1ccc(CCNc2cnccn2)cc1 | 18* | / | / | 19% | 14% | 34*
O=C(N/N=C/C1CCCCC1)c1ccccc1-n1cccc1 | / | 8% | 11%[46.1 µM] | 8% | -13% | /
CCOC(=O)C1(C)CCN1C(=O)c1cccc(OC(F)(F)F)c1 (centres undefined) | / | / | / | / | -11% | /
COC(=O)C(C)N1C(=O)S/C(=C/c2cc(C)n(C(C)C)c2C)C1=O (centres undefined) | 38* | -27% | ? | 10µM* | -23% | 106*
